Experimental findings from PubChem BioAssay AID1345085 (National Center for Advancing Translational Sciences (NCATS), 2018) are described below.

Results filed as inconclusive are left out. Calls of active or inactive are those of the source. The call rests on the fitted dose curve; in most records, active means well fitted cell-killing curve with a large enough effect; inconclusive means small, poorly fitted or top-dose-only effect, or effect the other way; inactive means no such curve, though single readings can be large or run the other way.
Potency means the concentration at half of the fitted maximal effect.

The subject of this assay is JEG-3. Kind of assay: Confirmatory qHTS for gynecologic anti-cancer compounds from libraries of approved drugs and bioactive compounds. Further: nearly all actives have a fitted effect of over 55% in size. The conditions noted are these: gynecologic cancer cell panel viability, ATPlite luminescence, 48 h; series mostly up to 57.6 µM. An outline of the steps:
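Cells (1,000/well) were plated, left 16 h at 37 C/5% CO2, then given compound at 11 concentrations (1:3) from 57.5 uM to 0.977 nM for 48 h. ATPlite luminescence after 15 min at room temperature gave IC50 values.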
(In qHTS, concentration-response curves come from the screen itself.)
Consider `CCCCc1oc2ccc(NS(C)(=O)=O)cc2c1C(=O)c1ccc(OCCCN(CCCC)CCCC)cc1`, for which the Potency was 27.3 µM (active).
The same measure for `CCN(CC)CCCC(C)Nc1c2ccc(Cl)cc2nc2ccc(OC)cc12` (configuration not stated): 43.2 µM (active); for `Cc1cc(Nc2nc(N[C@@H](C)c3ccc(F)cc3)c(C#N)cc2F)n[nH]1`: 19.3 µM (active); for `CCC1C(=O)N(C)c2cnc(Nc3ccc(C(=O)NC4CCC(N5CCN(CC6CC6)CC5)CC4)cc3OC)nc2N1C(C)C` (configuration not stated): 0.0611 µM (active).
For `C#C[C@]1(O)CC[C@H]2[C@@H]3CCC4=CC(=O)CC[C@@H]4[C@H]3CC[C@@]21CC`, the Potency result was “inactive”.
The same measure for `CN(C)CC/C=C1\c2ccccc2COc2ccccc21`: “inactive”; for `COc1cc(N2CCC(N3CCN(C)CC3)CC2)ccc1Nc1ncc(Cl)c(Nc2ccccc2S(=O)(=O)C(C)C)n1`: 19.3 µM (active).
The same measure for `CNc1nc(Nc2ccc(C(=O)N3CCOCC3)cc2OC)ncc1Cl`: “inactive”; for `Cc1csc(NC(=O)c2sc3nc4c(c(C(F)(F)F)c3c2N)CCC4)n1`: 13.7 µM (active); for `Cc1cnc(Nc2ccc(F)cc2Cl)nc1-c1c[nH]c(C(=O)NC(CO)c2cccc(Cl)c2)c1` (configuration not stated): “inactive”.
The same measure for `Nc1ccc(C(=O)Nc2cccc(-c3nc(N4CCOCC4)c4oc5ncccc5c4n3)c2)cn1`: 5.44 µM (active).
Turning to `Nc1ccc(-c2ccc3ncc4ccc(=O)n(-c5cccc(C(F)(F)F)c5)c4c3c2)cn1`, the Potency is 2.43 µM (active).
Turning to `Cc1cnc(Nc2cccc(CN3CCOCC3)c2)nc1Nc1cccc(S(=O)(=O)NC(C)(C)C)c1`, the Potency is 17.2 µM (active).
The same measure for `COc1ccc(-c2cc3nccn3c(Nc3ncccc3C(N)=O)n2)cc1OC`: 12.2 µM (active); for `COc1cc2c(cc1-c1c(C)noc1C)ncc1[nH]c(=O)n(C(C)c3ccccn3)c12` (configuration not stated): 3.06 µM (active); for `COc1ccc(-c2ccc3c(N4CCOCC4C)nc(N4CCOCC4C)nc3n2)cc1CO` (configuration not stated): “inactive”.
The same measure for `CC(C)Oc1ccc(C(=O)NC(CNC(=O)CN(C)C)Cc2ccc(-c3cn4cccc(C(C)O)c4n3)cc2)cc1Cl` (configuration not stated): 0.544 µM (active); for `Cn1cnc2c(F)c(Nc3ccc(Br)cc3Cl)c(C(=O)NOCCO)cc21`: “inactive”; for `CCOc1cc2ncc(C#N)c(Nc3ccc(F)c(Cl)c3)c2cc1NC(=O)/C=C/CN(C)C`: 30.6 µM (active).
The same measure for `COc1ccc(CCC(=O)c2c(O)cc(O[C@@H]3O[C@H](CO)[C@@H](O)[C@H](O)[C@H]3O[C@@H]3O[C@@H](C)[C@H](O)[C@@H](O)[C@H]3O)cc2O)cc1O`: “inactive”.
As to `CN1CCN(Cc2ccc(NC(=O)Nc3ccc(Oc4cc(NC(=O)C5CC5)ncn4)cc3)cc2C(F)(F)F)CC1`, the Potency was 0.243 µM (active).
The same measure for `O=C(c1ccc(F)c(F)c1Nc1ccc(I)cc1F)N1CC(O)([C@@H]2CCCCN2)C1`: 24.3 µM (active); for `OC[C@H]1O[C@@H](n2cnc3c(=S)nc[nH]c32)[C@H](O)[C@@H]1O`: 4.85 µM (active); for `CCN1C[C@H](C)n2c(c(O)c3c(=O)n(Cc4ccc(F)c(Cl)c4)nc(C(=O)NC)c32)C1=O`: “inactive”.
The same measure for `Cc1ccc(C(=O)N(CCCN)C(c2nc3cc(Cl)ccc3c(=O)n2Cc2ccccc2)C(C)C)cc1` (configuration not stated): 0.0153 µM (active).
The same measure for `CCn1cc(-c2ccnc3[nH]c(-c4cccc(CN(C)C)c4)cc23)c(-c2ccc(NC(=O)N(C)C)cc2)n1`: 13.3 µM (active).
Take `CN1C2CCC1CC(OC(=O)[C@H](CO)c1ccccc1)C2` (some centres not stated): the Potency result is “inactive”.
The same measure for `Nc1nc(=S)c2[nH]cnc2[nH]1`: 4.32 µM (active).
The same measure for `Cn1c(=O)c(-c2c(Cl)cccc2Cl)cc2cnc(Nc3cccc(C(=O)O)c3)nc21`: “inactive”.
The same measure for `CC[C@@]1(O)C(=O)OCc2c1cc1n(c2=O)Cc2cc3c(CN(C)C)c(O)ccc3nc2-1`: 1.09 µM (active).
With `CS(=O)(=O)c1ccc(-c2cnc(N)c(C(=O)Nc3ccccc3)n2)cc1`, the Potency result is “inactive”.
The same measure for `CNC(=O)c1ccccc1Sc1ccc2c(/C=C/c3ccccn3)n[nH]c2c1`: 13.7 µM (active).
